# Experimental data reported in PubChem BioAssay (NCI).
# Compounds without any hit were thinned out: in the full panel of roughly 83,000, 20% have a hit.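 Results are percent growth after 48 hours of single-concentration exposure. 100 means growth as in untreated cells, lower positive values show inhibition; negative values down to -100 show cell death.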 Unmarked numbers belong to inactive results. The source made the active and inactive calls. How the source made its calls: active means growth percent below 10; inactive means the rest.
# System: MDA-MB-468 breast
# Assay: NCI-60 one-dose screen, 48 h (100 = growth as untreated, 0 = no growth, -100 = all killed)
# Details: 10 µM unless noted
row,SMILES,growth
1,CCO/C=N/C1=C(C#N)C(c2ccc(Cl)cc2)c2c(c3ccccc3n(C)c2=O)O1 (configuration not stated),54%
2,CN1CCN(CCCCCN=c2cc3c(=O)n(CCCCCN4CCN(C)CC4)c(=O)c4c(NCCCCCN5CCN(C)CC5)cc5c(O)n(CCCCCN6CCN(C)CC6)c(=O)c2c5c4-3)CC1,-50.8% (active)
3,C#Cc1ccccc1NC(=O)c1sc2nc3c(cc2c1N)CCCCCC3,73.5%
4,NC(=O)OCCn1cc(-c2nc(-c3c[nH]c4ncccc34)cs2)c2ccccc21,12.4%
5,CC(C)CCSc1nc(NNC(N)=O)c(C#N)c(-c2ccccc2)n1,108%
6,[2H]C([2H])([2H])Oc1cc(F)ccc1/C=C/C(=O)/C=C(/C=C/c1ccc(F)cc1OC([2H])([2H])[2H])OB(F)F,46.1%
7,N=C1CCC(=N)c2c1c(O)c1ccccc1c2O,93.7%
8,CCC(=C(c1ccc(OCCN2CCCCC2)cc1)c1ccc(OCCN2CCCCC2)cc1)c1ccc(Cl)cc1,-77% (active)
9,CCOC(=O)c1ccc[nH]1,100%
10,NCCn1cc(-c2nc(-c3c[nH]c4ncccc34)cs2)c2cc(F)ccc21,64.9%
11,O=C1c2c(c3c4cccnc4[nH]c3c3ccc4ccccc4c23)C(=O)N1CCO,57.6%
12,CC(=O)/C(=C/c1cccc(Cl)c1)C(=O)c1ccccc1,99.2%
13,O=C(CNC1C2CC3CC(C2)CC1C3)Sc1nnc2sc3ccccc3n12 (configuration not stated),102%
14,O=C(Cc1ccc(Nc2ccnc(C(F)(F)F)c2)cc1)N/N=C/c1ccccc1O,8.1% (active)
15,C=C(C)[C@@H]1CC[C@]2(C(=O)N3CCNCC3)CC[C@]3(C)[C@H](CC[C@@H]4[C@@](C)(CCC(=O)N5CCNCC5)[C@H](C(=C)C)CC[C@]43C)[C@@H]12,49.5%
16,OCCNc1nc(Nc2ccc(C3=NN(c4cc(Cl)cc(Cl)c4)C(c4ccc(C(F)(F)F)cc4)C3)cc2)nc(N2CCOCC2)n1 (configuration not stated),66.7%
17,Cc1ccc(-c2nnc(SCc3ccc(O)c4ncccc34)n2-c2ccccc2)cc1,9.08% (active)
18,NC(N)=N/N=C(/c1ccccc1)c1ccc(N)cc1,119%
19,Nc1nc(-c2ccccc2Cl)cc(-c2ccc(Cl)cc2Cl)n1,18.6%

row,SMILES,growth
1,Cc1cccc(C)c1NC(=O)CSC(=S)N1CCN(CCOCCO)CC1,127%
2,NCCSC(c1ccccc1)(c1ccccc1)c1ccccc1,8.69% (active)
3,COc1cccc2nc(Nc3cccc(NC(=O)c4cc(N5CCOCC5)cc(C(F)(F)F)c4)c3)ccc12,67.3%
4,N#Cc1cccc(F)c1,111%
5,COc1ccc(-c2nsc3c2NC(=O)CC3c2cccc(Cl)c2)cc1 (configuration not stated),-6.39% (active)
6,O=C1C=CC(=O)N1c1ccccc1N1C(=O)C=CC1=O,104%
7,COc1ccc(NC(=O)c2sc3nc(C)c(C(O)c4ccccc4)cc3c2N)cc1 (configuration not stated),14.1%
8,O=C(c1ccccc1)C1C(=O)N2C(=S)N(c3ccccc3)C(=O)C2C1c1ccc(Cl)cc1 (configuration not stated),0.678% (active)
9,COC(=O)c1c2c(c(C)[n+]([O-])c1C)C(=O)C(NCc1ccccc1)=CC2=O,-31.8% (active)
10,N#CCCN(CCO)c1ccccc1,97.3%
11,CCOc1ccc(-n2cc(-c3ccc(N(C)C)cc3)[n+]3c2CCCCC3)cc1,-17.4% (active)
12,CC(C)C(C(=O)CCN(C)C)c1ccc(Cl)cc1 (configuration not stated),78.6%
13,NC(N)=NS(=O)(=O)c1ccc(NC2=C(I)C(=O)c3ncccc3C2=O)cc1,94.1%
14,COc1cc(/C=C/C(=O)Nc2cccnc2Nc2cc(OC)c(OC)c(OC)c2)cc(OC)c1OC,99.8%
15,COc1cc2c(cc1OC)CC[N+](CCC[N+](C)(C)C)=C2,103%
16,COc1ccc(/C=C(\c2cc(OC)c(OC)c(OC)c2)c2nnc(-c3cccs3)o2)cc1,77.7%
17,CC[N+](CCCCCCCCCC[N+](CC)(c1ccccn1)c1ccccn1)(c1ccccn1)c1ccccn1,-1.91% (active)
18,Fc1ccc(NCCS)cc1,106%
